{"source": "PubChem BioAssay (NCI)", "note": "The panel holds about 83,000 compounds, 20% with a hit somewhere; the sample as a whole holds those more often.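 How to read the values: 0–100, growth inhibition (40 = 60% inhibited); 0, no net growth; -100 to 0, cell death (-40 = 40% of starting cells died; -100 = all dead).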 Calls of active or inactive are those of the source. Rule for the calls: active = growth percent below 10; inactive = the rest.", "data": [{"system": "LOX IMVI melanoma", "experiment": "NCI-60 one-dose screen, 48 h (100 = growth as untreated, 0 = no growth, -100 = all killed)", "conditions": "10 µM unless noted", "values": [{"compound": "Cc1cc2c(cc1C)[n+](Cc1ccc3ccccc3n1)cn2Cc1ccc2ccccc2n1", "growth": "-56.9% (active)"}, {"compound": "CCOC(=O)c1sc(NC(=O)COc2cccc(/C=C3\\Cc4ccc(Cl)cc4C3=O)c2)nc1C", "growth": "97.7% (inactive)"}, {"compound": "COc1ccc(/C=C/C(=O)c2cccc(NS(C)(=O)=O)c2)cc1", "growth": "75% (inactive)"}, {"compound": "CCOc1cc(/C=C/C(=O)CC(=O)/C=C/c2ccc(OC(=O)CNCCN(CC)CC)c(OCC)c2)ccc1OC(=O)CNCCN(CC)CC", "growth": "-82.3% (active)"}, {"compound": "CC[C@@H](c1ccc(O)c(O)c1)[C@@H](CC)c1ccc(O)c(O)c1", "growth": "61% (inactive)"}, {"compound": "CCCCCc1c(C)[nH]c(/C=C2\\N=C(c3ccc[nH]3)C=C2Oc2ccc(Cl)cc2)c1C", "growth": "-69.2% [100 µM] (active)"}, {"compound": "O=C(O)C1CCN(S(=O)(=O)c2ccc(-c3ccccc3)cc2)CC1", "growth": "103% (inactive)"}, {"compound": "CCCCCN1C(=O)CCC1=O", "growth": "102% (inactive)"}, {"compound": "O=C(O)c1ccc(CNS(=O)(=O)c2ccc3ccccc3c2)cc1", "growth": "100% (inactive)"}, {"compound": "COc1ccc2nc(N/N=C(\\C)c3ccccn3)cc(C)c2c1", "growth": "-99.1% (active)"}, {"compound": "O=C(CNC(=O)c1cccc2ccccc12)Nc1ccccc1Cc1ccccc1", "growth": "38.2% [5 µM] (inactive)"}, {"compound": "NS(=O)(=O)c1ccc(-n2ncc3c(NC4CCCCC4)ncnc32)cc1", "growth": "80.8% (inactive)"}, {"compound": "COc1cc(/C=C/C(=O)CC(=O)/C=C/c2ccc(OC(=O)CCNC34CC5CC(CC(C5)C3)C4)c(OC)c2)ccc1OC(=O)CCNC12CC3CC(CC(C3)C1)C2", "growth": "0.619% (active)"}, {"compound": "COC(=O)[C@H]1[C@H]2C[C@@H]3c4[nH]c5cc(OC)ccc5c4CCN3C[C@H]2C[C@@H](OC(=O)/C=C/c2cc(OC)c(OC)c(OC)c2)[C@@H]1OC", "growth": "26.8% (inactive)"}, {"compound": "Cc1c2oc3c(C)ccc(C(=O)OC(C)C4NC(=O)C(C(C)C)N(C)C(=O)CN(C)C(=O)C5CCCN5C(=O)C(C(C)C)NC4=O)c3nc-2c(C(=O)OC(C)C2NC(=O)C(C(C)C)N(C)C(=O)CN(C)C(=O)C3CCCN3C(=O)C(C(C)C)NC2=O)c(N)c1=O", "note": "(stereo not drawn)", "growth": "4.35% (active)"}, {"compound": "CC(C)=CCCC(C)c1ccc(C)c2c1OCN(CC1CCNCC1)C2", "note": "(stereo not drawn)", "growth": "-70.5% (active)"}, {"compound": "Oc1ccccc1/C=N/N1CCCCCC1", "growth": "96% (inactive)"}, {"compound": "CC[n+]1c(/C=C/c2ccc(N3CCCC3)cc2)cccc1/C=C/c1ccc(N2CCCC2)cc1", "growth": "-76.5% (active)"}, {"compound": "O=C1Nc2ccc(C(=O)O)c(O)c2C1=O", "growth": "54.5% (inactive)"}, {"compound": "CSc1nc2nc3c(c(-c4ccc(C)cc4)c2c(=O)[nH]1)CN(C)C/C3=C\\c1ccc(C)cc1", "growth": "90% (inactive)"}, {"compound": "O=C(/C=C/c1cccc(O)c1)c1cccc(-n2cc(-c3ccccc3)[nH]c2=O)c1", "growth": "-69.5% (active)"}, {"compound": "O=[N+]([O-])c1cc([N+](=O)[O-])c(N2CCCC2)cc1NN=C(c1ccc(O)cc1)c1ccc(O)cc1", "growth": "41.6% (inactive)"}, {"compound": "CC1=C([Se]CC(OC(=O)[C@@H](CSSC(C)(C)C)NC(=O)C(C)(C)C)C(=O)NCCCCCC(=O)OCc2ccccc2)C(=O)c2ccccc2C1=O", "note": "(stereo partly drawn)", "growth": "4.76% (active)"}, {"compound": "C[N+]1(C)C2CC[C@@H]1CC(OC(=O)C(O)c1ccccc1)C2", "note": "(stereo partly drawn)", "growth": "102% (inactive)"}, {"compound": "O=C(O)CNC(=O)C1(N2C(=O)c3ccccc3C2=O)CCCC1", "growth": "97.2% (inactive)"}, {"compound": "Nc1ccccc1-c1ccn[nH]1", "growth": "68.6% (inactive)"}, {"compound": "Cc1ccc(-c2csc(N)n2)cc1", "growth": "101% (inactive)"}, {"compound": "COC(=O)C1(NC(=O)CNC(=O)OCc2ccccc2)CCCC1", "growth": "97.3% (inactive)"}, {"compound": "C[C@]12CC[C@H](O)CC1=CC[C@@H]1[C@@H]2CC[C@]2(C)C(c3cccnc3)=CC[C@@H]12", "growth": "74.5% (inactive)"}, {"compound": "COc1ccc(N2CCN(CC(=O)N3CCN(c4nnc(-c5ccccc5)c(-c5ccccc5)n4)CC3)CC2)cc1", "growth": "44.6% (inactive)"}, {"compound": "O=C(COc1ccc(/C=C2\\Cc3ccccc3C2=O)cc1)c1ccc(Cl)cc1", "growth": "92.8% (inactive)"}]}, {"system": "SK-MEL-28 melanoma", "experiment": "NCI-60 one-dose screen, 48 h (100 = growth as untreated, 0 = no growth, -100 = all killed)", "conditions": "10 µM unless noted", "values": [{"compound": "Cc1cc2c(cc1C)[n+](Cc1ccc3ccccc3n1)cn2Cc1ccc2ccccc2n1", "growth": "10.2% (inactive)"}, {"compound": "CCOC(=O)c1sc(NC(=O)COc2cccc(/C=C3\\Cc4ccc(Cl)cc4C3=O)c2)nc1C", "growth": "118% (inactive)"}, {"compound": "COc1ccc(/C=C/C(=O)c2cccc(NS(C)(=O)=O)c2)cc1", "growth": "110% (inactive)"}, {"compound": "CCOc1cc(/C=C/C(=O)CC(=O)/C=C/c2ccc(OC(=O)CNCCN(CC)CC)c(OCC)c2)ccc1OC(=O)CNCCN(CC)CC", "growth": "-57.1% (active)"}, {"compound": "CC[C@@H](c1ccc(O)c(O)c1)[C@@H](CC)c1ccc(O)c(O)c1", "growth": "87.1% (inactive)"}, {"compound": "CCCCCc1c(C)[nH]c(/C=C2\\N=C(c3ccc[nH]3)C=C2Oc2ccc(Cl)cc2)c1C", "growth": "-52.4% [100 µM] (active)"}, {"compound": "O=C(O)C1CCN(S(=O)(=O)c2ccc(-c3ccccc3)cc2)CC1", "growth": "91.4% (inactive)"}, {"compound": "CCCCCN1C(=O)CCC1=O", "growth": "110% (inactive)"}, {"compound": "O=C(O)c1ccc(CNS(=O)(=O)c2ccc3ccccc3c2)cc1", "growth": "106% (inactive)"}, {"compound": "COc1cc(-c2nc3sc4c(c3c(=O)[nH]2)CCCCCC4)cc(OC)c1OC", "growth": "51.6% (inactive)"}, {"compound": "C/C(=C\\CCc1ccoc1)CC/C=C(\\C)CCCNc1ccc(F)cc1", "growth": "96.6% (inactive)"}, {"compound": "C/C(=C\\CCc1ccoc1)CC/C=C(\\C)CCCC1COC(=O)C1", "note": "(stereo not drawn)", "growth": "96.9% (inactive)"}, {"compound": "O=C(CNC(=O)c1cccc2ccccc12)Nc1ccccc1Cc1ccccc1", "growth": "61% [5 µM] (inactive)"}, {"compound": "COc1cc(/C=C/C(=O)CC(=O)/C=C/c2ccc(OC(=O)CCNC34CC5CC(CC(C5)C3)C4)c(OC)c2)ccc1OC(=O)CCNC12CC3CC(CC(C3)C1)C2", "growth": "33.6% (inactive)"}, {"compound": "C/C(=C\\CCc1ccoc1)CC/C=C(\\C)CCCN1CCSCC1", "growth": "88.7% (inactive)"}, {"compound": "COC(=O)[C@H]1[C@H]2C[C@@H]3c4[nH]c5cc(OC)ccc5c4CCN3C[C@H]2C[C@@H](OC(=O)/C=C/c2cc(OC)c(OC)c(OC)c2)[C@@H]1OC", "growth": "109% (inactive)"}, {"compound": "Cc1c2oc3c(C)ccc(C(=O)OC(C)C4NC(=O)C(C(C)C)N(C)C(=O)CN(C)C(=O)C5CCCN5C(=O)C(C(C)C)NC4=O)c3nc-2c(C(=O)OC(C)C2NC(=O)C(C(C)C)N(C)C(=O)CN(C)C(=O)C3CCCN3C(=O)C(C(C)C)NC2=O)c(N)c1=O", "note": "(stereo not drawn)", "growth": "-20.8% (active)"}, {"compound": "CC(C)=CCCC(C)c1ccc(C)c2c1OCN(CC1CCNCC1)C2", "note": "(stereo not drawn)", "growth": "92.5% (inactive)"}, {"compound": "Oc1ccccc1/C=N/N1CCCCCC1", "growth": "109% (inactive)"}, {"compound": "CC[n+]1c(/C=C/c2ccc(N3CCCC3)cc2)cccc1/C=C/c1ccc(N2CCCC2)cc1", "growth": "-93.6% (active)"}, {"compound": "O=C1Nc2ccc(C(=O)O)c(O)c2C1=O", "growth": "111% (inactive)"}, {"compound": "CSc1nc2nc3c(c(-c4ccc(C)cc4)c2c(=O)[nH]1)CN(C)C/C3=C\\c1ccc(C)cc1", "growth": "111% (inactive)"}, {"compound": "O=C(/C=C/c1cccc(O)c1)c1cccc(-n2cc(-c3ccccc3)[nH]c2=O)c1", "growth": "30.8% (inactive)"}, {"compound": "O=[N+]([O-])c1cc([N+](=O)[O-])c(N2CCCC2)cc1NN=C(c1ccc(O)cc1)c1ccc(O)cc1", "growth": "97.1% (inactive)"}, {"compound": "CC1=C([Se]CC(OC(=O)[C@@H](CSSC(C)(C)C)NC(=O)C(C)(C)C)C(=O)NCCCCCC(=O)OCc2ccccc2)C(=O)c2ccccc2C1=O", "note": "(stereo partly drawn)", "growth": "-27.3% (active)"}, {"compound": "C[N+]1(C)C2CC[C@@H]1CC(OC(=O)C(O)c1ccccc1)C2", "note": "(stereo partly drawn)", "growth": "113% (inactive)"}, {"compound": "O=C(O)CNC(=O)C1(N2C(=O)c3ccccc3C2=O)CCCC1", "growth": "104% (inactive)"}, {"compound": "c1ccc(COc2ccc(Nc3ncnc4c3cnn4-c3ccccc3)cc2)cc1", "growth": "96% (inactive)"}, {"compound": "Nc1ccccc1-c1ccn[nH]1", "growth": "110% (inactive)"}, {"compound": "C/C(=C\\CCc1ccoc1)CC/C=C(\\C)CCCN1CCOCC1", "growth": "80.4% (inactive)"}, {"compound": "O=C(NC1CCCCC1)c1ccc(Nc2ncnc3c2cnn3-c2ccccc2)cc1", "growth": "62.2% (inactive)"}, {"compound": "Cc1ccc(-c2csc(N)n2)cc1", "growth": "110% (inactive)"}, {"compound": "COC(=O)C1(NC(=O)CNC(=O)OCc2ccccc2)CCCC1", "growth": "102% (inactive)"}, {"compound": "C[C@]12CC[C@H](O)CC1=CC[C@@H]1[C@@H]2CC[C@]2(C)C(c3cccnc3)=CC[C@@H]12", "growth": "33.8% (inactive)"}, {"compound": "CC(C)C[C@H](NC(=O)/C=C/Cn1ccc2ccccc2c1=O)B(O)O", "growth": "50.8% (inactive)"}, {"compound": "COc1ccc(N2CCN(CC(=O)N3CCN(c4nnc(-c5ccccc5)c(-c5ccccc5)n4)CC3)CC2)cc1", "growth": "71.3% (inactive)"}, {"compound": "O=C(COc1ccc(/C=C2\\Cc3ccccc3C2=O)cc1)c1ccc(Cl)cc1", "growth": "117% (inactive)"}]}]}
